Assay outcomes as filed in PubChem.
This is a sample that favours compounds with a hit; in the whole collection about 12% have one here.
m-calpain inh – blocks pig calpain II enzyme activity; purified calpain II, fluorogenic peptide substrate, 30 min; inhibition, % at 16 µM; 220,000 compounds, 0.37% hits;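 active means inhibition above about 50%, limit read from the data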
KCC2 mod – modulates chloride dependent transport by human KCC2; 190,000 compounds, 2.2% hits; KCC2 cells, thallium flux FluoZin-2 fluorescence; Q9H2X9; B-score of Tl+ flux slope (higher = more flux/activation; lower = inhibition) at 10 µM; AID 1456;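 active means thallium flux slope and its plate-corrected score both differing from the plate sample mean at a set confidence after two filtering rounds, in either direction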;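 further: slope of fluorescence scaled to starting intensity during 10 to 20 s after thallium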
Lmaj promast – Leishmania major promastigote growth inhibition. Leishmania major promastigotes, resazurin fluorescence viability. inhibition, % at 10 µM. 200,000 compounds, 9% hits; in the data active means inhibition above about 50%;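 further: promastigotes grown with compound for 44 hours at 28 °C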
WT yeast gro inh – growth inhibition of WT yeast, mitochondrial fusion screen; mitochondrial fusion phenotypic screen, WT strain; inhibition, % at 10 µM; 190,000 compounds, 2.1% hits; in the data active means inhibition above about 58%; tested in S. cerevisiae
ROMK primary – modulates human ROMK potassium channel activity; P48048; Tet-inducible ROMK, thallium flux fluorescence; actives lie on both sides; B-score at 10 µM; 130,000 compounds, 2% hits; AID 1918;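 active means signal ratio slope over the read window, or its plate-corrected B-score, at least 3 SD from the plate mean, either direction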;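 further: B-score of the F/F0 ratio slope over 7 to 12 s after thallium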
Target sequence (P48048 whole entry, looked up): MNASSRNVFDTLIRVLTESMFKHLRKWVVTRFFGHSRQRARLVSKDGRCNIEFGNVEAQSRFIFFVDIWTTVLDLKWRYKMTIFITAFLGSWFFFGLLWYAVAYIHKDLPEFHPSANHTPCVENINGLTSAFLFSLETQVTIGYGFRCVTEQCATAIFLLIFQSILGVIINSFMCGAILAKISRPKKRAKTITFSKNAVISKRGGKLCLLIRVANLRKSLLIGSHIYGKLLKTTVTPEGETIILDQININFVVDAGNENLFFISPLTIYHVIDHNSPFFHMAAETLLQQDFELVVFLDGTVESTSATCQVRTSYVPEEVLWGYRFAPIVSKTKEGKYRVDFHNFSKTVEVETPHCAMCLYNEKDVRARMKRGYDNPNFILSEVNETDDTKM
The depositor's hits bear a star; . = no result shown.

SMILES	m-calpain inh	KCC2 mod	Lmaj promast	WT yeast gro inh	ROMK primary
Cn1c(NCC(O)CO)nc2c1c(=O)n(Cc1ccc(Cl)c(Cl)c1)c(=O)n2C (stereo not given)	-14.7	0.696	72.7*	2.0	.
Cc1ncc(CN2CCC(CO)(Cc3ccccc3)CC2)s1	15.0	.	89.1*	28.1	0.311
O=C(c1ccccc1)N1CCN2C(=O)c3ccccc3C12c1ccc(Cl)cc1 (stereo not given)	29.9	-2.95	75.7*	-9.3	-0.126
N=C1c2ccccc2CN1NC(=O)COc1ccc(Cl)cc1	-21.5	-1.56	0.0	-7.0	.
O=C(CCSc1nc(-c2ccco2)cc(C(F)(F)F)n1)N1CCN(c2ccccc2)CC1	-7.8	0.188	-6.8	61.8*	.
Cc1cc(Cl)c(OCCCSc2nc(C)cc(=O)[nH]2)c(Br)c1	-1.7	-0.366	-8.2	-1.9	.
COc1ccc(Nc2ccc3c(c2)=NC2(CCCCC2)[N+]=3[O-])cc1	28.2	-0.912	100.6*	30.1	-0.417
Cn1c(=O)[nH]c(=O)c2c1nc(Br)n2CCSc1ncccn1	17.8	0.15	0.5	75.0*	0.0389
O=C(O)C1C2C=CC(C2)C1C(=O)N1CCN(C/C=C/c2ccccc2)CC1 (stereo not given)	4.1	0.92	87.9*	-10.7	.
O=S(=O)(NCCNc1ncc(C(F)(F)F)cc1Cl)C(F)(F)F	-38.2	-1.59	-4.0	82.9*	0.385
CCCOc1ccc(CC(=O)NCC2(c3ccccc3)CCOCC2)cc1OC	-13.4	-0.014	-2.4	22.2	.
Cc1nn(-c2nc3ccccc3s2)c(N)c1-c1ccccc1	1.7	1.02	-1.8	21.9	.
CC(=O)NCCCC(=O)NNC1CC(=O)N(c2cccc(Cl)c2)C1=O (stereo not given)	-24.8	-0.647	.	.	.
CC(=O)c1ccc(NC(=O)COc2ccc3c(c2)OCO3)cc1	24.8	-0.387	7.7	-0.6	-0.273
CCSc1nnc(N(CCC#N)CCC#N)s1	-3.8	1.17	-1.1	-2.5	-4.97*
CCCc1c(C)nn(C(=O)/C(C#N)=N/Nc2ccccc2[N+](=O)[O-])c1C	-11.3	-0.731	-10.6	-0.7	1.56
CCOC(=O)c1cnc2ccc(OCC)cc2c1NCc1ccccc1	14.2	0	98.0*	86.5*	0.115
CCc1ccc(NC(=S)N(CCN2CCCCC2)Cc2ccco2)cc1	12.4	0.0975	95.3*	4.8	-1.08
CCn1c(=O)c(C(=O)Nc2nc3ccccc3[nH]2)c(O)c2ccccc21	-83.7	.	32.6	83.9*	0.287
COc1ccccc1NC(=O)CN1CCSc2ccccc21	23.3	-2.19	9.4	1.4	-0.667
CC[C@@H](Nc1ncnc2c1oc1ccccc12)C(=O)O	11.4	0.114	.	.	-0.0496
O=C(Nc1nc(-c2ccc(S(=O)(=O)N3CCCCCC3)cc2)cs1)c1ccccc1	-393.3	0.635	12.4	12.6	0.791
CN(c1ccc(C(=O)N2CCN(Cc3ccc4c(c3)OCO4)CC2)cc1)S(=O)(=O)c1ccccc1	-13.8	.	95.5*	18.6	-1.37
C=CCNC(=O)/C(C#N)=C/c1c(N(Cc2ccccc2)Cc2ccccc2)nc2ccccn2c1=O	-2.5	-1.21	76.0*	20.0	.
Cc1ccc(C(=O)c2ccc(C)cc2)cc1	9.5	-1.44	-5.5	-20.4	-0.122
SMILES	m-calpain inh	KCC2 mod	Lmaj promast	WT yeast gro inh	ROMK primary
Cc1cccc(NC(=O)NC2CC3CCC(C2)N3Cc2ccco2)c1 (stereo not given)	-12.1	.	8.4	-17.8	-0.214
O=C(NCCc1ccccc1)C(c1cccs1)N(C(=O)CCl)c1ccc(Cl)cc1 (stereo not given)	-6.4	-0.702	100.5*	56.9	-1.85
CC(=O)Nc1ccc(Oc2ccccc2)cc1	-13.4	-0.119	.	.	.
O=C(NCc1ccncc1)C(=O)NCC(c1ccco1)N1CCN(c2ccc(F)cc2)CC1 (stereo not given)	-3.1	0.00216	55.0*	18.4	-0.0299
CCOC(=O)c1c(NC(=O)c2noc(C)c2[N+](=O)[O-])sc(C(C)=O)c1C	21.1	-0.209	16.6	-20.0	-1.42
O=C(O)c1cccc(N2C(=S)N=C(Nc3ccccc3)C23CCCCC3)c1	-15.5	-1.87	7.0	-14.6	0.116
Cc1cc(=O)oc(C)c1C(=O)NCc1cccnc1	13.5	.	-4.4	-6.4	.
N/C(=N\OC(=O)c1cccc2ccccc12)c1ccc(Br)cc1	-1.1	0	0.7	76.9*	.
CC(C)(C)c1cccc(/C=N/O)c1O	-20.3	.	52.5*	6.5	-2
O=C(OCc1nc2ccccc2[n+]([O-])c1C(=O)c1ccccc1)c1ccco1	8.3	-0.175	.	.	0.032
CC(C)(C)c1nnc(SCC(=O)c2ccccc2)n(N)c1=O	14.7	0.179	-4.8	15.8	-1.76
O=C1CC(SC(=Nc2ccccc2)Nc2ccccc2)C(=O)N1c1ccc(Cl)c(Cl)c1 (stereo not given)	17.0	-0.383	66.0*	61.8*	0.438
Cc1cc2nc(CS(=O)(=O)c3ccccc3)cc(=O)n2[nH]1	13.1	-1.92	-0.7	-5.5	0.577
CCOC(=O)N1CCC(NCCNC(=O)c2cccs2)CC1	-199.0	.	88.2*	-7.0	0.409
O=C(Nc1ccc(Cl)c(Cl)c1)c1ccc(Cn2cc(Cl)cn2)cc1	52.8*	-0.0698	23.4	78.3*	-0.345
NC(=O)c1ccccc1NC(=S)NC(=O)CCc1ccccc1	-12.8	-0.617	-6.3	8.7	2.65
CCCC1C(=O)N(Cc2ccccc2)C(=O)CC1C (stereo not given)	12.3	0.118	.	.	.
CCOC(=O)N1CCN(C2CC(=O)N(c3ccc(C)cc3)C2=O)CC1 (stereo not given)	0.1	.	-5.5	-4.4	0.782
O=c1[nH]c(/C(Cl)=C/c2cc(Cl)ccc2O)nc2cc(Cl)ccc12	-46.4	1.46	49.2	16.9	0.735
O=c1n(-c2ccc(Br)cc2)cnn1-c1ncccc1[N+](=O)[O-]	7.8	-0.641	1.1	4.9	1.01
Cc1ccccc1NC(=S)NC(=O)c1cc(-c2ccccc2)nc2ccccc12	-38.0	14.3*	40.1	11.8	.
Cc1cccc(NC(=O)C2C(c3ccccc3)C2(Cl)Cl)c1 (stereo not given)	4.8	-0.154	28.9	63.6*	0.859
Cc1nn(Cc2cccc(C(=O)NC34CC5CC(CC(C5)C3)C4)c2)c(C)c1Br	-6.1	0.862	54.0*	56.6	-1.03
Cc1ccccc1NC(=S)NC(=O)CCc1ccccc1	24.4	0.355	99.8*	12.1	.
CCc1ccc(OCC2c3cc(OC)c(OC)cc3CCN2C(=S)NC)cc1 (stereo not given)	40.8	-0.00511	32.7	74.9*	0.391
SMILES	m-calpain inh	KCC2 mod	Lmaj promast	WT yeast gro inh	ROMK primary
O=C(CN1CCN(CCOCCO)CC1)N1c2ccccc2Sc2ccc(Cl)cc21	-9.3	.	19.2	-1.2	-0.367
Clc1ccc(C2C3=C(Nc4ncnn42)c2ccccc2CC3)cc1 (stereo not given)	-5.0	.	3.4	-1.3	-0.801
CCOC(=O)c1sc(NC(C)=O)c(C(=O)OCC)c1C	6.2	0.128	-0.8	11.4	-0.414
CCOc1ccc(OCCSc2nc(-c3ccccc3)cc(=O)[nH]2)cc1	-10.3	-0.301	-5.6	-0.2	0.716
COc1ccc(CN(C(=S)Nc2ccccc2)C2CC(=O)N(c3ccc(F)cc3)C2=O)cc1 (stereo not given)	14.2	-1.13	91.4*	16.5	.
O=C(O)c1cc([N+](=O)[O-])ccc1NCCc1ccccc1	6.7	-2.51	.	.	.
